{"source": "PubChem BioAssay AID2006", "about": "(Sanford-Burnham Center for Chemical Genomics, 2009)", "biological_target": "SUMO-conjugating enzyme UBC9 (Homo sapiens) (UniProt P63279)", "sequence (P63279 whole entry, looked up)": "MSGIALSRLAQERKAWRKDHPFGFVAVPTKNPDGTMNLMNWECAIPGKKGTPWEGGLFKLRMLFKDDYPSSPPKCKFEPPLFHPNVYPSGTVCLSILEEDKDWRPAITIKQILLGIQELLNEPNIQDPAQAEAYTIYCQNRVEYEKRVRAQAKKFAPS", "assay": "inhibitors of in vitro SUMOylation cascade, primary screen, biochemical, HTRF, uHTS (AID 2006)", "details": "HTRF SUMOylation assay, SAE1/SAE2 + UBC9, in vitro, at 35 µM, stronger effect = higher value", "note": "About 1,000 (0.34%) of roughly 290,000 compounds were called active. Rule as the data show it: active = inhibition above about 50% (passing the limit was not always enough); inconclusive = no clear call, values can overlap the other calls. Shown is part of a subset that was picked to be rich in actives."}
{"compound": "CC(C)[C@H](NC(=O)N1c2ccccc2NC(=O)[C@@H]1C(C)C)C(=O)N[C@H](C(=O)O)c1ccccc1", "values": [{"measurement": "inhibition", "value": "12.1% (inactive)"}]}
{"compound": "O=C(CCc1ccccc1)Nc1ccnn1C1CCN(Cc2ccc(OCCO)cc2)CC1", "values": [{"measurement": "inhibition", "value": "6.4% (inactive)"}]}
{"compound": "Cc1c(Cc2ccccc2)c(=O)oc2cc(OCC(N)=O)ccc12", "values": [{"measurement": "inhibition", "value": "3.3% (inactive)"}]}
{"compound": "CCN(CC)CCCNC(=S)N(CCO)Cc1cc2cc3c(cc2[nH]c1=O)OCO3", "values": [{"measurement": "inhibition", "value": "18.4% (inactive)"}]}
{"compound": "O=C(NCc1ccccc1Cl)C1CCCN1S(=O)(=O)c1ccc(F)cc1", "note": "(stereo unspecified)", "values": [{"measurement": "inhibition", "value": "9.8% (inactive)"}]}
{"compound": "CC(C)CN(CC(C)C)C(=O)CN1c2cccc3cccc(c23)S1(=O)=O", "values": [{"measurement": "inhibition", "value": "14.7% (inactive)"}]}
{"compound": "COc1ccc(CNC(=O)c2ccc(Br)s2)cc1OC", "values": [{"measurement": "inhibition", "value": "0.1% (inactive)"}]}
{"compound": "Cc1ccc(C)c(SCc2nc3sc(C(=O)O)c(C)c3c(=O)[nH]2)c1", "values": [{"measurement": "inhibition", "value": "9.1% (inactive)"}]}
{"compound": "CCCN1CC=C2C(C#N)=C(N)C(C#N)(C#N)C(c3cc(OC)ccc3OC)C2C1", "note": "(stereo unspecified)", "values": [{"measurement": "inhibition", "value": "34.3% (inactive)"}]}
{"compound": "COc1cc(N/C=C2\\CC(=O)NC(C)=C2C#N)cc(OC)c1OC", "values": [{"measurement": "inhibition", "value": "51.7% (active)"}]}
{"compound": "C/C(=C/c1ccccc1)C(=O)N1CCN(c2ccccc2)CC1", "values": [{"measurement": "inhibition", "value": "16.7% (inactive)"}]}
{"compound": "CCOCc1nnc(NC(=O)CCC2CCCCC2)s1", "values": [{"measurement": "inhibition", "value": "10.6% (inactive)"}]}
{"compound": "CCc1c(C)nc(N)n2c(SCC(=O)NC3CCCCC3)nnc12", "values": [{"measurement": "inhibition", "value": "-11.4% (inactive)"}]}
{"compound": "CCCCCC(=O)Nc1ccc(-c2cn3cccnc3n2)cc1", "values": [{"measurement": "inhibition", "value": "50.5% (active)"}, {"measurement": "inhibition", "setting": "average of repeat tests", "value": 60.8, "unit": "%"}]}
{"compound": "C/C(=N/Nc1nc(-c2ccccc2)c(CC(=O)O)s1)c1ccccc1", "values": [{"measurement": "inhibition", "value": "7% (inactive)"}]}
{"compound": "CCOC(=O)CN(C(=O)COc1nc(C)cc(C)c1C#N)c1ccc(Cl)cc1", "values": [{"measurement": "inhibition", "value": "16.2% (inactive)"}]}
{"compound": "O=C(O)C1CCCCC1C(=O)N1CCN(S(=O)(=O)c2ccc(F)cc2)CC1", "note": "(stereo unspecified)", "values": [{"measurement": "inhibition", "value": "9.5% (inactive)"}]}
{"compound": "CCOc1ccc(C2/C(=C(/O)c3ccc4c(c3)CC(C)O4)C(=O)C(=O)N2CCCn2ccnc2)cc1", "note": "(stereo unspecified)", "values": [{"measurement": "inhibition", "value": "-13.9% (inactive)"}]}
{"compound": "CC(NC(=O)Nc1cccc([N+](=O)[O-])c1)c1ccc2c(c1)OCO2", "note": "(stereo unspecified)", "values": [{"measurement": "inhibition", "value": "3% (inactive)"}]}
{"compound": "O=C(O)CCCn1cc(NC(=O)COc2cccc(Cl)c2)cn1", "values": [{"measurement": "inhibition", "value": "11.5% (inactive)"}]}
{"compound": "Cc1ccc(/C=C/C(=O)Nc2ccc([N+](=O)[O-])c(NC(=O)/C=C/c3ccc(C)o3)c2)o1", "values": [{"measurement": "inhibition", "value": "74.6% (active)"}]}
{"compound": "Cc1ccc(/C=C/C(=O)Nc2cc(S(=O)(=O)N3CCCCCC3)ccc2OCC(F)(F)F)o1", "values": [{"measurement": "inhibition", "value": "25.6% (inactive)"}]}
{"compound": "COc1ccc(OC)c(NC(=O)Cc2cccs2)c1", "values": [{"measurement": "inhibition", "value": "8% (inactive)"}]}
{"compound": "Cc1cc(C)c(S(=O)(=O)c2ccc(F)cc2C)c(=O)[nH]1", "values": [{"measurement": "inhibition", "value": "14.5% (inactive)"}]}
{"compound": "O=C(Nc1ccc2nccnc2c1)c1ccco1", "values": [{"measurement": "inhibition", "value": "28.4% (inactive)"}]}
